Over roughly 16,000 sequences, “e-score” has its median near -0.044; the highest 2% begin near 0.38. Only a selection was taken, and the highest values are over-represented in it overall.

This experiment concerns the target T1, GST-NbGlk1(82-244) (Nicotiana benthamiana).
T1 chain: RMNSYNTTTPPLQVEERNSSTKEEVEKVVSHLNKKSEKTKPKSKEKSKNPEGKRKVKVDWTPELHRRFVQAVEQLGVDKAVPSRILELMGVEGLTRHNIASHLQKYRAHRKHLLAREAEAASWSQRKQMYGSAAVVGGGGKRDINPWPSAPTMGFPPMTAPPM
Briefly: protein-binding microarray; NbGlk1 is a Golden2-like transcription factor of Nicotiana benthamiana; high values mean tight binding. The following applies: protein: recombinant; tags: GST (pTH6838); dsDNA, one strand shown.
Turning to AATCTTCT, the binding signal came out at 0.41 ± 0.0267 E-score.

Take AAATCGTT: the binding signal is 0.248 ± 0.085 E-score.

Regarding AGACAATC, the binding signal is 0.3189 ± 0.000404 E-score.

Regarding ATGGATTG, the binding signal was found to be 0.21 ± 0.0605 E-score.

Regarding AATTGCGC, the binding signal turned out to be 0.227 ± 0.0136 E-score.

ATATCTAC: the binding signal came out at 0.392 ± 0.0225 E-score.

Turning to AACGGAAT, the binding signal stood at 0.285 ± 0.0635 E-score.

Consider CAAATCAC, for which the binding signal came out at 0.272 ± 0.0674 E-score.

Take ATCGAATC: the binding signal amounted to 0.354 ± 0.00608 E-score.

Regarding ATTCTTGA, the binding signal stood at 0.221 ± 0.0445 E-score.

On to AATTCCCC, for which the binding signal turned out to be 0.225 ± 0.0402 E-score.

For CACGGATA, the binding signal stood at 0.231 ± 0.0138 E-score.

For AATCACGG, the binding signal worked out at 0.256 ± 0.0042 E-score.

Take ATATTCAC: the binding signal is 0.208 ± 0.132 E-score.

On to ATCAGAAA, for which the binding signal was determined as 0.272 ± 0.108 E-score.

As for AATCGTGC, the binding signal amounted to 0.299 ± 0.027 E-score.

As for ACTTGGAT, the binding signal was found to be 0.263 ± 0.0442 E-score.

Turning to AGATCCGG, the binding signal is 0.291 ± 0.0113 E-score.

Take ATTCCTTG: the binding signal was 0.228 ± 0.115 E-score.

AACGCAAT: the binding signal came out at 0.344 ± 0.0179 E-score.

On to ATTACCGC, for which the binding signal worked out at 0.289 ± 0.0145 E-score.

In the case of ATCTCCTA, the binding signal stood at 0.337 ± 0.0176 E-score.

Consider AATCCATT, for which the binding signal was found to be 0.38 ± 0.039 E-score.

Consider ATCCGTTG, for which the binding signal came out at 0.233 ± 0.0162 E-score.

Regarding AATCGCAC, the binding signal was 0.296 ± 0.0196 E-score.

For ATTTGCCA, the binding signal came to 0.358 ± 0.051 E-score.

Consider AGAATCAC, for which the binding signal was 0.373 ± 0.0542 E-score.

As for ACGTATCG, the binding signal worked out at 0.2234 ± 0.00122 E-score.

On to AAATCTAG, for which the binding signal was 0.452 ± 0.0158 E-score.

Turning to ATAAATCC, the binding signal came out at 0.244 ± 0.0187 E-score.

For ATGTAGTA, the binding signal came out at 0.223 ± 0.0748 E-score.

For CAAATCGA, the binding signal was 0.28 ± 0.0483 E-score.

ATCCGCGC: the binding signal came to 0.215 ± 0.0363 E-score.

As for ATCGTATC, the binding signal was 0.36 ± 0.0262 E-score.

Regarding ATCACGTA, the binding signal was 0.257 ± 0.0112 E-score.

In the case of ACGCGGAT, the binding signal is 0.235 ± 0.023 E-score.

In the case of AATATCTA, the binding signal was 0.402 ± 0.018 E-score.

Turning to AATCTGGT, the binding signal came to 0.443 ± 0.0103 E-score.

Regarding AACGAGAT, the binding signal was 0.309 ± 0.0377 E-score.

For AATCTCGG, the binding signal was found to be 0.429 ± 0.00874 E-score.

AATCTCGT: the binding signal was determined as 0.436 ± 0.0316 E-score.

For AGTATCTA, the binding signal was 0.305 ± 0.0244 E-score.

Turning to AGAGAATC, the binding signal was found to be 0.4789 ± 0.00191 E-score.

For the sequence AATGAAAT, the binding signal is 0.236 ± 0.00744 E-score.

Turning to CACAAATC, the binding signal was found to be 0.274 ± 0.0179 E-score.

On to ATATCAAA, for which the binding signal turned out to be 0.228 ± 0.00678 E-score.

For AATCTTAG, the binding signal came out at 0.393 ± 0.0231 E-score.

For ATTGCATG, the binding signal was found to be 0.221 ± 0.0421 E-score.

With ATTATAAG, the binding signal came to 0.253 ± 0.0219 E-score.

As for AATATACG, the binding signal is 0.253 ± 0.0484 E-score.

AGAGATCG: the binding signal turned out to be 0.303 ± 0.0386 E-score.

AAGATACT: the binding signal worked out at 0.2834 ± 0.00149 E-score.

As for AATCAGGG, the binding signal was determined as 0.313 ± 0.0785 E-score.

CAATCCAC: the binding signal was 0.328 ± 0.0614 E-score.

In the case of ATTCTCCA, the binding signal was found to be 0.31 ± 0.0567 E-score.

As for AATAGGAT, the binding signal was 0.218 ± 0.15 E-score.

As for AAAGATCT, the binding signal stood at 0.38 ± 0.023 E-score.

Regarding ATATCACG, the binding signal was determined as 0.347 ± 0.0113 E-score.

As for CAGAATCA, the binding signal turned out to be 0.373 ± 0.00814 E-score.

On to ATTCGATC, for which the binding signal was found to be 0.207 ± 0.00438 E-score.

For the sequence ATATTAAG, the binding signal is 0.251 ± 0.0913 E-score.

ACCGCAAT: the binding signal is 0.302 ± 0.00387 E-score.

For the sequence AAAATCCG, the binding signal came to 0.446 ± 0.00893 E-score.

Turning to ATCCCGGA, the binding signal came to 0.308 ± 0.0187 E-score.

As for AAAAAATT, the binding signal was found to be 0.204 ± 0.0566 E-score.

Take AATCTCTC: the binding signal turned out to be 0.368 ± 0.0262 E-score.

In the case of AAGAAATC, the binding signal is 0.443 ± 0.00563 E-score.

For ATCCCGAG, the binding signal turned out to be 0.211 ± 0.027 E-score.

Regarding CACTGATA, the binding signal was 0.208 ± 0.181 E-score.

Take ATCGCGAG: the binding signal stood at 0.33 ± 0.00694 E-score.

ATTTCTTG: the binding signal amounted to 0.258 ± 0.105 E-score.

As for ATTTAAGA, the binding signal is 0.236 ± 0.0208 E-score.

Take AGATCCTA: the binding signal was found to be 0.314 ± 0.00874 E-score.

Take ACGCGATC: the binding signal stood at 0.437 ± 0.0114 E-score.

For ATAAAATC, the binding signal stood at 0.409 ± 0.00541 E-score.

Take ATATATGG: the binding signal came out at 0.224 ± 0.0844 E-score.

Turning to CAAAATAA, the binding signal was determined as 0.205 ± 0.0749 E-score.

Regarding AATCTCCT, the binding signal stood at 0.4008 ± 0.00273 E-score.

With ATTGCTAC, the binding signal was 0.23 ± 0.0982 E-score.

On to ATCGATAC, for which the binding signal amounted to 0.245 ± 0.0652 E-score.

For the sequence AAATCCGA, the binding signal was found to be 0.427 ± 0.0109 E-score.

Take CAATCCCA: the binding signal amounted to 0.279 ± 0.00457 E-score.

As for ATATCTTC, the binding signal came to 0.412 ± 0.0234 E-score.

Regarding AAATTTCG, the binding signal came out at 0.332 ± 0.0714 E-score.

As for ATTGCGAG, the binding signal is 0.24 ± 0.0521 E-score.

As to AATTTAGA, the binding signal is 0.251 ± 0.0537 E-score.

The values are drawn from paper PMC5836133, “The intracellular immune receptor Rx1 regulates the DNA-binding activity of a Golden2-like transcription factor”.
